Data published in PubChem BioAssay (NCATS).
Records with an inconclusive call do not appear. Calls of active or inactive are those of the source. Calls follow the shape of the dose curve; as a rule, active = well fitted curve in the direction sought with a large enough effect; inconclusive = small, poorly fitted or top-dose-only effect, or another doubt; inactive = no such curve, though single readings can be large; an effect the other way counts as inactive or inconclusive.

biological target: Aldehyde dehydrogenase, mitochondrial (Homo sapiens) (UniProt P05091); assay: qHTS for Inhibitors of the Aldehyde Dehydrogenase Family (ALDH2) Primary screen (AID 2061308); conditions: ALDH2 enzyme inhibition qHTS, 1536-well; series mostly up to 56 µM; activity change, negative = inhibition: at the top concentration;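 also: plate controls were vehicle for no effect and reference inhibitor for full effect; nearly all actives have a fitted effect of over 55% in size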

Row | Compound | activity change, negative = inhibition | Potency
1 | S=P(c1ccccc1)(c1ccccc1)c1c[n+](C/C=C/c2ccccc2)c2ccccn12 | 10.7% (inactive) | –
2 | Cc1csc(CNc2ncnc3ccc(-c4ccc5c(c4)OCO5)cc23)c1 | 5.95% (inactive) | –
3 | Cc1cc2[nH]c3c(=O)n(Cc4ccccc4F)ncc3c2s1 | 7.57% (inactive) | –
4 | COc1cccc(C2c3c(ncn(-c4cccc(F)c4)c3=N)Oc3ccc4ccccc4c32)c1 (stereo not given) | 12.9% (inactive) | –
5 | O=C(O)c1ccc2c(c1)C(=O)N([C@]1(C(=O)O)CC1c1ccccc1)C2=O (stereo not given in full) | -1.41% (inactive) | –
6 | CC(C)(C)OC(=O)N[C@@H](Cc1ccc(O[S+](=O)([O-])c2cccc3cnccc23)cc1)C(=O)N1CCN(c2ccccc2)CC1 | -4.85% (inactive) | –
7 | Cc1ccc(S(=O)(=O)Nc2cccc3ccc(C)nc23)cc1 | 4.3% (inactive) | –
8 | CC(C)c1nc2c(cnn2C)c(=O)n1N | -1.53% (inactive) | –
9 | Cc1ccc(-c2ccc(=O)n(CC(=O)NCc3ncc[nH]3)n2)cc1 | 1.82% (inactive) | –
10 | CCC(=O)NC(c1ccc2c(c1)OCO2)c1cc(Cl)c2cccnc2c1O (stereo not given) | -16.1% (inactive) | –
11 | O=C1c2ccccc2C(=O)N1c1cccc(O)c1 | -0.55% (inactive) | –
12 | O=C(O)c1ccc2c(c1)C(=O)N([C@H](Cc1ccc([N+](=O)[O-])cc1)C(=O)O)C2=O | -8.48% (inactive) | –
13 | Cc1ccc(S(=O)(=O)Nc2cc(F)c(F)cc2C(=O)Nc2nc(-c3ccccc3)cs2)cc1 | 13% (inactive) | –
14 | O=C1CCCC2=C1C1(CCCCC1)N=C(Nc1nc3ccccc3o1)N2 | -4.79% (inactive) | –
15 | COCCN(CCOC)c1nc(C)nc2c1nc(-c1ccccc1)n2CCN1CCOCC1 | -1.08% (inactive) | –
16 | Cc1cccc(CNc2ccc(S(=O)(=O)Nc3nccs3)cc2)c1O | 11.7% (inactive) | –
17 | COc1ccc(-c2nc3ccccc3n2Cc2ccccc2)cc1COc1ccc(NC(C)=O)cc1 | 10.5% (inactive) | –
18 | CC(=O)N1c2ccc(S(=O)(=O)Nc3ccc(C)c(C)c3)cc2CC1C (stereo not given) | -4.49% (inactive) | –
19 | Cc1ccccc1C(=O)N1CCc2cc(-c3ccnc(NC(=O)Cc4ccccc4)n3)ccc21 | 6.78% (inactive) | –
20 | CCOc1ccc(-c2csc(N3CCC(C(N)=O)CC3)n2)cc1 | -20.4% (inactive) | –

Row | Compound | activity change, negative = inhibition | Potency
21 | CC(=O)Nc1sc2c(c1C(O)c1nc3ccccc3s1)CCN(C(C)C)C2 (stereo not given) | 7.37% (inactive) | –
22 | Cc1cc2c(s1)c1cnn(Cc3cccc(C(F)(F)F)c3)c(=O)c1n2C | 8.53% (inactive) | –
23 | N[C@@H](Cc1ccc(O[S+](=O)([O-])c2cccc3cccnc23)cc1)C(=O)N1CCN(c2ccccc2)CC1 | 10.1% (inactive) | –
24 | CC(=O)CC(=O)Nc1ccc(Cl)c(C(F)(F)F)c1 | -1.1% (inactive) | –
25 | O=S(=O)(c1ccc2c(c1)OCCO2)N1CCN(S(=O)(=O)c2ccccc2Cl)CC1 | -8.42% (inactive) | –
26 | CC(C)(C)c1cc(O)c(CN)c(C(C)(C)C)c1 | -3.29% (inactive) | –
27 | Brc1cnc2nc(SCc3ccccc3)[nH]c2c1 | 3.17% (inactive) | –
28 | Cc1cc(N[S+](=O)([O-])c2ccc(NC(=O)Cc3ccc(Cl)c([N+](=O)[O-])c3)cc2)no1 | -22% (inactive) | –
29 | CCOc1cc(C)c(Cl)cc1S(=O)(=O)n1cnc2ccccc21 | 1.65% [at 28 µM] (inactive) | –
30 | COC(=O)c1ccc2c(c1)S(=O)(=O)NC2=O | 10.7% (inactive) | –
31 | Cc1cc(C)nc(NC(=S)N2CCN(c3cccc([N+](=O)[O-])c3)CC2)c1 | -12.9% (inactive) | –
32 | Nc1ccc(-c2ccc(NC(=O)c3cccs3)cn2)cc1 | 1.81% (inactive) | –
33 | COC(=O)c1ccc(NC(=O)c2cc(-c3ccc(C)c(C)c3)nc3ccccc23)cc1 | 6.21% (inactive) | –
34 | NC(=O)C1CCN(c2cc(-c3ccc4c(c3)OCCCO4)ncn2)CC1 | 1.25% (inactive) | –
35 | Cc1ccc(-c2nnc(NC(=O)Nc3ccc4ccccc4c3)s2)cc1 | 11.5% (inactive) | –
36 | O=[N+]([O-])c1ccccc1S(=O)(=O)N1CCN(S(=O)(=O)c2ccc3c(c2)OCCO3)CC1 | -0.0717% (inactive) | –
37 | COc1cccc(C2c3c(ncn(-c4cccnc4)c3=N)Oc3ccc4ccccc4c32)c1 (stereo not given) | 1.79% (inactive) | –
38 | C[C@@H]1O[C@@H](O[C@H]2[C@@H](OC(=O)[C@]34CCC(C)(C)CC3C3=CCC5[C@@]6(C)C[C@H](O)[C@H](O[C@@H]7O[C@H](CO)[C@@H](O)[C@H](O)[C@H]7O[C@@H]7OC[C@@H](O)[C@H](O)[C@H]7O)[C@@](C)(C(=O)O)C6CC[C@@]5(C)[C@]3(C)CC4)OC[C@H](O)[C@@H]2O)[C@H](O)[C@H](O)[C@H]1O[C@@H]1OC[C@@H](O)[C@H](O)[C@H]1O (stereo not given in full) | 6.76% [at 11.2 µM] (inactive) | –
39 | CS(=O)(=O)c1ccc(C(=O)OC(C(=O)NC2C3CC4CC(C3)CC2C4)c2ccccc2)cc1[N+](=O)[O-] (stereo not given) | -7.48% (inactive) | –
40 | O=C1CCc2cc(S(=O)(=O)Nc3ccc(Cl)c(Cl)c3)c(F)cc2N1 | – | inactive

biological target: Retinaldehyde dehydrogenase 3 (Homo sapiens) (UniProt P47895); assay: qHTS for Inhibitors of the Aldehyde Dehydrogenase Family (ALDH1A3) Primary screen (AID 2061315); conditions: ALDH inhibition qHTS; series mostly up to 56 µM; activity change, negative = inhibition: at the top concentration;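 also: plate controls were DMSO vehicle for no effect and reference inhibitor for full effect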

Row | Compound | activity change, negative = inhibition | Potency
41 | S=P(c1ccccc1)(c1ccccc1)c1c[n+](C/C=C/c2ccccc2)c2ccccn12 | 2.17% (inactive) | –
42 | Cc1csc(CNc2ncnc3ccc(-c4ccc5c(c4)OCO5)cc23)c1 | 0.292% (inactive) | –
43 | Cc1cc2[nH]c3c(=O)n(Cc4ccccc4F)ncc3c2s1 | 1.53% (inactive) | –
44 | COc1cccc(C2c3c(ncn(-c4cccc(F)c4)c3=N)Oc3ccc4ccccc4c32)c1 (stereo not given) | 8.86% (inactive) | –
45 | O=C(O)c1ccc2c(c1)C(=O)N([C@]1(C(=O)O)CC1c1ccccc1)C2=O (stereo not given in full) | -4.14% (inactive) | –
46 | CC(C)(C)OC(=O)N[C@@H](Cc1ccc(O[S+](=O)([O-])c2cccc3cnccc23)cc1)C(=O)N1CCN(c2ccccc2)CC1 | 0.882% (inactive) | –
47 | Cc1ccc(S(=O)(=O)Nc2cccc3ccc(C)nc23)cc1 | 15.7% (inactive) | –
48 | CC(C)c1nc2c(cnn2C)c(=O)n1N | -5.53% (inactive) | –
49 | Cc1ccc(-c2ccc(=O)n(CC(=O)NCc3ncc[nH]3)n2)cc1 | 0.397% (inactive) | –
50 | CCC(=O)NC(c1ccc2c(c1)OCO2)c1cc(Cl)c2cccnc2c1O (stereo not given) | -29% (inactive) | –
51 | O=C1c2ccccc2C(=O)N1c1cccc(O)c1 | -7.45% (inactive) | –
52 | O=C(O)c1ccc2c(c1)C(=O)N([C@H](Cc1ccc([N+](=O)[O-])cc1)C(=O)O)C2=O | 2.29% (inactive) | –
53 | Cc1ccc(S(=O)(=O)Nc2cc(F)c(F)cc2C(=O)Nc2nc(-c3ccccc3)cs2)cc1 | -6.06% (inactive) | –
54 | O=C1CCCC2=C1C1(CCCCC1)N=C(Nc1nc3ccccc3o1)N2 | 0.946% (inactive) | –
55 | COCCN(CCOC)c1nc(C)nc2c1nc(-c1ccccc1)n2CCN1CCOCC1 | -0.285% (inactive) | –
56 | Cc1cccc(CNc2ccc(S(=O)(=O)Nc3nccs3)cc2)c1O | 1.6% (inactive) | –
57 | COc1ccc(-c2nc3ccccc3n2Cc2ccccc2)cc1COc1ccc(NC(C)=O)cc1 | 3.97% (inactive) | –
58 | CC(=O)N1c2ccc(S(=O)(=O)Nc3ccc(C)c(C)c3)cc2CC1C (stereo not given) | 15.7% (inactive) | –
59 | Cc1ccccc1C(=O)N1CCc2cc(-c3ccnc(NC(=O)Cc4ccccc4)n3)ccc21 | 9.65% (inactive) | –
60 | CCOc1ccc(-c2csc(N3CCC(C(N)=O)CC3)n2)cc1 | -6.12% (inactive) | –

Row | Compound | activity change, negative = inhibition | Potency
61 | CC(=O)Nc1sc2c(c1C(O)c1nc3ccccc3s1)CCN(C(C)C)C2 (stereo not given) | 2.24% (inactive) | –
62 | Cc1cc2c(s1)c1cnn(Cc3cccc(C(F)(F)F)c3)c(=O)c1n2C | -6.6% (inactive) | –
63 | N[C@@H](Cc1ccc(O[S+](=O)([O-])c2cccc3cccnc23)cc1)C(=O)N1CCN(c2ccccc2)CC1 | 1.97% (inactive) | –
64 | CC(=O)CC(=O)Nc1ccc(Cl)c(C(F)(F)F)c1 | -0.0521% (inactive) | –
65 | O=S(=O)(c1ccc2c(c1)OCCO2)N1CCN(S(=O)(=O)c2ccccc2Cl)CC1 | 11.9% (inactive) | –
66 | CC(C)(C)c1cc(O)c(CN)c(C(C)(C)C)c1 | 7.72% (inactive) | –
67 | Brc1cnc2nc(SCc3ccccc3)[nH]c2c1 | -14.8% (inactive) | –
68 | Cc1cc(N[S+](=O)([O-])c2ccc(NC(=O)Cc3ccc(Cl)c([N+](=O)[O-])c3)cc2)no1 | 3.5% (inactive) | –
69 | CCOc1cc(C)c(Cl)cc1S(=O)(=O)n1cnc2ccccc21 | 2.2% [at 28 µM] (inactive) | –
70 | COC(=O)c1ccc2c(c1)S(=O)(=O)NC2=O | 4.05% (inactive) | –
71 | Cc1cc(C)nc(NC(=S)N2CCN(c3cccc([N+](=O)[O-])c3)CC2)c1 | 19.4% (inactive) | –
72 | Nc1ccc(-c2ccc(NC(=O)c3cccs3)cn2)cc1 | -6.86% (inactive) | –
73 | COC(=O)c1ccc(NC(=O)c2cc(-c3ccc(C)c(C)c3)nc3ccccc23)cc1 | -2.37% (inactive) | –
74 | NC(=O)C1CCN(c2cc(-c3ccc4c(c3)OCCCO4)ncn2)CC1 | -7.23% (inactive) | –
75 | Cc1ccc(-c2nnc(NC(=O)Nc3ccc4ccccc4c3)s2)cc1 | -18.6% (inactive) | –
76 | O=[N+]([O-])c1ccccc1S(=O)(=O)N1CCN(S(=O)(=O)c2ccc3c(c2)OCCO3)CC1 | -0.0089% (inactive) | –
77 | COc1cccc(C2c3c(ncn(-c4cccnc4)c3=N)Oc3ccc4ccccc4c32)c1 (stereo not given) | 0.421% (inactive) | –
78 | C[C@@H]1O[C@@H](O[C@H]2[C@@H](OC(=O)[C@]34CCC(C)(C)CC3C3=CCC5[C@@]6(C)C[C@H](O)[C@H](O[C@@H]7O[C@H](CO)[C@@H](O)[C@H](O)[C@H]7O[C@@H]7OC[C@@H](O)[C@H](O)[C@H]7O)[C@@](C)(C(=O)O)C6CC[C@@]5(C)[C@]3(C)CC4)OC[C@H](O)[C@@H]2O)[C@H](O)[C@H](O)[C@H]1O[C@@H]1OC[C@@H](O)[C@H](O)[C@H]1O (stereo not given in full) | 0.185% [at 11.2 µM] (inactive) | –
79 | CS(=O)(=O)c1ccc(C(=O)OC(C(=O)NC2C3CC4CC(C3)CC2C4)c2ccccc2)cc1[N+](=O)[O-] (stereo not given) | 1.95% (inactive) | –
80 | O=C1CCc2cc(S(=O)(=O)Nc3ccc(Cl)c(Cl)c3)c(F)cc2N1 | – | inactive
